WRN helicase inh-1 – inhibitors of human WRN helicase; Q14191; Potency, µM (top dose mostly 114 µM), for the others: top-dose activity change, negative = inhibition, hits mostly inhibitors; WRN helicase unwinding, fluorescent forked duplex, kinetic; 0.46% of 360,000 active; further: on the % scale 0 is the no-effect control and ±100 the full control effect; nearly all actives have a fitted effect of over 55% in size
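Kinetic fluorescence helicase assay: unwinding of a quenched forked DNA duplex (100 nM final) with 2 mM ATP final raises red fluorescence (525/598 nm). Compounds sat 15 min at room temperature with 20 nM WRN beforehand.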
Pol beta inh – blocks human DNA polymerase beta activity; P06746; Pol beta primer extension/strand displacement, fluorescence kinetic; Potency, µM (top dose mostly 114 µM), for inactives: top-dose activity change, negative = inhibition, usual class: inhibitors; 1.3% of 340,000 active; further: on the % scale 0 is the no-effect control and ±100 the full control effect
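Pol beta (10 nM) and compounds were preincubated 15 min at room temperature, then 50 nM substrate (final) started primer extension/strand displacement. Reads were taken at 0 and 10 min; concentration-response data were fitted to a four-parameter Hill equation.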
POLI inh – blocks human DNA polymerase iota activity. 1% of 390,000 active. Potency, µM (titrated, usually from 115 µM), inactives show top-dose activity, negative = inhibition, hits mostly inhibitors. Q9UNA4. Pol iota fluorescent replication assay, 10 min
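Pol iota at 10 nM preincubated 15 min with compounds at room temperature; reaction started with fluorescent substrate, 50 nM final. Fluorescence read kinetically at 0 and 10 min; buffer-only wells as negative control.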
Pol kappa inh-1 – DNA polymerase kappa (human) inhibition; Q9UBT6; purified Pol kappa, fluorescent DNA synthesis assay, 10 min; Potency, µM (titrated, usually from 107 µM), for the others: top-dose activity, negative = inhibition, hits mostly inhibitors; 0.53% of 400,000 active; further: on the % scale 0 is the no-effect control and ±100 the full control effect
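Here, compound and 10 nM enzyme are combined for 15 min at room temperature; adding 50 nM substrate (final) starts DNA synthesis, tracked by fluorescence at 0 and 10 min against buffer-only wells.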
FEN1 inh-1 – inhibitors of human flap endonuclease 1; P39748; Recombinant FEN1 flap cleavage, fluorescence, 15 min; Potency, µM (titrated, usually from 114 µM), without a hit: at the highest dose activity change, negative = inhibition, hits mostly inhibitors; 0.35% of 390,000 active; AID 588795; further: on the % scale 0 is the no-effect control and ±100 the full control effect; nearly all actives have a fitted effect of over 65% in size
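Potency values derive from four-parameter Hill fits of normalized qHTS data. The reaction used 10 nM FEN1 preincubated 15 min at room temperature with compound, then 50 nM DNA substrate, read at 0 and 15 min.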
Pol eta inh-1 – inhibitors of human DNA polymerase eta; recombinant Pol eta, fluorescent DNA replication assay; Q9Y253; AID 588591; Potency, µM (doses to about 114 µM), for the others: at the top dose activity change, negative = inhibition, actives largely listed as inhibitors; 1.2% of 390,000 active; further: on the % scale 0 is the no-effect control and ±100 the full control effect
Target sequence (Q9Y253 whole entry, looked up): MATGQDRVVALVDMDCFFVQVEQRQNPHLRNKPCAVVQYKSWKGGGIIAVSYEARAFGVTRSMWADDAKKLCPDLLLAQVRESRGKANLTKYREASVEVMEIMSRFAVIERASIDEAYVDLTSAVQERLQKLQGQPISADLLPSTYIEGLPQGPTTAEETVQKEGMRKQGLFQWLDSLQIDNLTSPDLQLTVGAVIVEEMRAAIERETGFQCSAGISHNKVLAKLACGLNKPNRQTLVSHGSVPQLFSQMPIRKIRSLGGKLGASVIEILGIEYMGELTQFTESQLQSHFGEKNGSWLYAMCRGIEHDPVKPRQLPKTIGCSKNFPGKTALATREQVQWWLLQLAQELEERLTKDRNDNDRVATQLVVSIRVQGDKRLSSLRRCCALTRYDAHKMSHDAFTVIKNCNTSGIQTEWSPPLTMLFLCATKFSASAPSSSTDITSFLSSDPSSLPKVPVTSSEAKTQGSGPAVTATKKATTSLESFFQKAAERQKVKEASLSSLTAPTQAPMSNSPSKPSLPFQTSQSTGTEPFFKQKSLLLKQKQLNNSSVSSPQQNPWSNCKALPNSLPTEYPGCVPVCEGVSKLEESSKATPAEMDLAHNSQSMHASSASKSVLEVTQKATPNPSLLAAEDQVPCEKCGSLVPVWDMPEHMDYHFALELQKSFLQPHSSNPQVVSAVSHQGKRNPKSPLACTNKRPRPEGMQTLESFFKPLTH
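Fluorescent replication assay: 50 nM final substrate added after a 15 min room-temperature compound preincubation with 10 nM enzyme. Signal taken at 0 min and again at 10 min.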
PGK validate – validation of Trypanosoma brucei phosphoglycerate kinase inhibitors; shares compounds with Pol kappa inh-1; TbPGK coupled GAPDH assay, Kinase-Glo luminescence; Potency, µM (highest dose often 57.5 µM), for the others: at the top dose activity change, negative = inhibition, usual class: inhibitors; 79% of 500 active; AID 686980; further: on the % scale 0 is the no-effect control and ±100 the full control effect; nearly all actives have a fitted effect of over 65% in size
POLI cherry-pick – Confirm cherry-picked inhibitors of human polymerase iota | AID 720496 | shares compounds with Pol kappa inh-1 | Pol iota primer extension, TAMRA/BHQ fluorescence | 77% of 1,500 active | Potency, µM, actives largely listed as inhibitors
Pol kappa inh-2 – confirmation of human DNA polymerase kappa inhibitors; 76% of 920 active; purified Pol-kappa, fluorescent strand-displacement substrate; Potency, µM, usual class: inhibitors; shares compounds with Pol eta inh-1
Pol eta inh-2 – Pol eta (human) inhibition, cherry-pick confirmation. Pol eta primer extension, TAMRA/BHQ fluorescence, 10 min. 64% of 2,600 active. shares compounds with Pol eta inh-1. Potency, µM, most hits filed as inhibitors
FEN1 inh-2 – confirmation of human FEN1 inhibitors. shares compounds with FEN1 inh-1. FEN1 flap cleavage, TAMRA/BHQ2 fluorogenic DNA substrate. Potency, µM, usual class: inhibitors. 79% of 880 active. AID 720498; further: nearly all actives have a fitted effect of over 60% in size
WRN helicase inh-2 – WRN helicase inhibition, cherry-pick retest; shares compounds with WRN helicase inh-1; WRN helicase DNA unwinding, fluorescence kinetic; Potency, µM (titrated, usually from 57.1 µM), without a hit: at the top dose activity, negative = inhibition, most hits filed as inhibitors; 63% of 610 active; further: nearly all actives have a fitted effect of over 65% in size
TO displacement – counter-screen for WRN helicase inhibitors: DNA binding | shares compounds with WRN helicase inh-1 | thiazole orange DNA binding displacement, fluorescence | Potency, µM (series often up to 57.1 µM), inactives show at the top dose activity change, negative = inhibition, most hits filed as inhibitors | 10% of 610 active | AID 720499;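 further: drop in dye fluorescence marks compound binding to DNA; on the % scale 0 is the no-effect control and ±100 the full control effect; nearly all actives have a fitted effect of over 60% in size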
BLM counter – BLM helicase inhibition, WRN selectivity check; Potency, µM (top dose mostly 57.1 µM), for inactives: at the top dose activity change, negative = inhibition, most hits filed as inhibitors; Recombinant BLM helicase DNA unwinding, red fluorescence; shares compounds with WRN helicase inh-1; 60% of 610 active; AID 720503; further: nearly all actives have a fitted effect of over 60% in size
The depositor's hits bear a star; ? = inconclusive; / = no result shown; [ ] = remark or other dose. Rows were chosen to be rich in hits. Some 2.4% of all compounds tested hit in one or more screens of this group. The call rests on the fitted dose curve; in most records, active means well fitted curve in the direction sought with a large enough effect; inconclusive means small, poorly fitted or top-dose-only effect, or another doubt; inactive means no such curve, though single readings can be large; an effect the other way counts as inactive or inconclusive. Potency means the concentration at half of the fitted maximal effect.

SMILES	WRN helicase inh-1	Pol beta inh	POLI inh	Pol kappa inh-1	FEN1 inh-1	Pol eta inh-1	PGK validate	POLI cherry-pick	Pol eta inh-2	WRN helicase inh-2	TO displacement	BLM counter	others
N#C/C(=C\c1ccc(-c2ccc(C(=O)O)cc2)o1)C(=O)Nc1ccccc1C(=O)O	/	?	?	32µM*	?	11µM*	/	67*	30*	?	11µM*	19µM*	Pol kappa inh-2=5.3*
CN(C)c1ccc2nc3c(=O)[nH]c(=O)nc-3n(CC(O)C(O)C(O)CO)c2c1 (centres undefined)	3µM*	25µM*	28µM*	?	45µM*	?	/	24*	38*	22µM*	287%	22µM*	Pol kappa inh-2=?;FEN1 inh-2=34*
CCN(CC)S(=O)(=O)c1cccc(C(=O)N/N=C/c2cc(OC)c(O)c(OC)c2)c1	-17%	12%	-7%	-8%	?	-23%	/	/	/	/	/	/
O=C(CSc1c2c(nc3ccc(Cl)cc13)CCCC2)N1CCN(c2ccc(Cl)cc2)CC1	/	-11%	-6%	1%	6%	-12%	/	/	/	/	/	/
N#CCNC(=O)c1nn2c(C(F)(F)F)cc(-c3ccccc3)nc2c1Br	3%	15%	163%	-7%	10%	-22%	/	/	/	/	/	/
COc1ccc(-c2onc(C)c2C)cc1S(=O)(=O)N1c2ccccc2CC1C (centres undefined)	/	?	13%	-10%	-12%	?	/	/	/	/	/	/
O=C(Nc1cc2c(oc1=O)CCCC2=O)c1ccc(Cl)cc1	13µM*	3.5µM*	-98%	18µM*	56µM*	11µM*	/	15*	8.5*	19µM*	0%	7.6µM*
CN(C)Cc1ccccc1-c1nc(N(C)Cc2ccco2)c2ccccc2n1	/	/	/	-12%[60.1 µM]	/	/	/	/	/	/	/	/
CC(C)(C)c1ccc(Cn2cnc3c(cnn3C(C)(C)C)c2=O)cc1	/	/	-16%	6%	14%	/	/	/	/	/	/	/
Cc1n[nH]c(=S)n(NC(=O)/C=C/C(=O)Nn2c(=S)[nH]nc(C)c2=O)c1=O	18µM*	20µM*	?	8.9µM*	45µM*	8.9µM*	21µM*	21*	9.5*	?	-15%	22µM*	Pol kappa inh-2=9.5*

Bioassay records (PubChem)
